From PubChem BioAssay
The source made the active and inactive calls.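 How the source made its calls, unless noted: active means inhibition of the reporter signal at or above 50%; inactive means inhibition below 50%.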

Columns and labels:
[1] = inhibitors of TNFa-induced NFkB p65 translocation, primary screen, imaging, HUVEC, MLSMR starter and 10KST1 sets (AID 438;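 active means inhibition above 20% together with a positive visual image hit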;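 further: compound added about 3h40 before a 20 min TNFalpha stimulation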;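 on inhibition: signal is the nuclear over cytoplasmic p65 intensity ratio per well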); conditions: HUVEC TNFa-induced p65 nuclear translocation; cell count: measured here: nuclei count (cytotoxicity indicator), at 2.08 µM; inhibition: at 2 µM, stronger effect = higher value, 0% TNFa-plus-vehicle, 100% no-TNFa wells
[2] = inhibitors of mutant huntingtin aggregation, primary screen, imaging, exon1htt(103Q)mCFP cells, high-content imaging (AID 483;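 active means visual image review flags a hit and inhibition of aggregation exceeds 20%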;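 further: compound exposure lasted 3 days before fixation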;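 on nuclei count: percent of the per-plate median nuclei count of sample wells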); conditions: exon1htt(103Q)mCFP cell line, aggregate imaging, at 2 µM; inhibition of aggregation: stronger effect = higher value; nuclei count: measured here: cell count, toxicity
[3] = inhibitors of E-selectin induction by TNFa, primary screen, imaging, HUVEC, immunofluorescence, MLSMR starter and 10KST1 sets (AID 487;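 active means visually confirmed hit in the image check and inhibition above 20%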;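 on inhibition: signal is fraction of cell area covered by stained E-selectin grains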;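 on nuclei count: 100% = median nuclei count of all wells on the same plate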); conditions: HUVEC TNFalpha-induced E-selectin immunofluorescence imaging, at 2 µM; inhibition: stronger effect = higher value; nuclei count: measured here: cell number, toxicity
[4] = target: Voltage-gated potassium channel subunit beta-2 (Rattus norvegicus) (UniProt P62483); experiment: KvBeta enzyme negative modulators, primary screen, biochemical, NADPH fluorescence (AID 622;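 active means fluorescence slope higher than the sample average by over 3 SD, cut at about -0.22 in these data, passing the limit was not always enough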;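 further: slope of raw intensity against log time taken from 70 to 1610 s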); conditions: recombinant KvBeta, 4-cyanobenzaldehyde reduction, at 10 µM, stronger effect = higher value
[5] = target: Voltage-gated potassium channel subunit beta-2 (Rattus norvegicus) (UniProt P62483); experiment: KvBeta positive modulators, primary screen, biochemical, NADPH fluorescence (AID 623;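 active means NADPH fluorescence slope more negative than the mean of all samples by about 3 SD, 99.7% confidence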;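 further: fluorescence intensity change per second fitted from 20 to 320 s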); conditions: Recombinant KvBeta, NADPH fluorescence decrease slope, 10 min; at 10 µM; stronger effect = lower value
[6] = target: Alpha-2C adrenergic receptor (Homo sapiens) (UniProt P18825); experiment: modulators of alpha2C/GIRK thallium flux, primary screen, cell-based, HEK293 alpha2C/GIRK1/2 (AID 624;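 active means fluorescence slope after compound addition differing from the mean of all screened samples at 99.7% confidence, in either direction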;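 further: slope of fluorescence ratio to pre-addition baseline per second over 15 to 24 s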); conditions: thallium flux BTC fluorescence, at 10 µM, actives lie on both sides
[7] = inhibitors of Sendai virus-induced IRF3 signaling, primary screen, TLR/RLR signaling modifier project, cell-based, Sendai virus stimulus, luciferase, 10K MLSCN set (AID 602276;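 active means inhibition at or above 50% at 10 µM; inactive means inhibition below 50%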;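 further: firefly luciferase from ISG56 promoter only with Renilla not read in this screen; 0% = Sendai virus plus DMSO and 100% = medium plus DMSO without virus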); conditions: HEK293 RL24 IRF3 luciferase reporter, at 10 µM, stronger effect = higher value
[8] = inhibitors of poly I:C-induced TLR3 signaling, primary screen, cell-based, poly I:C stimulus, luciferase, 10K MLSCN set (AID 602277); conditions: HEK293-TLR3 RL24 IRF3 luciferase reporter, at 10 µM, stronger effect = higher value

Sequence of Alpha-2C adrenergic receptor (Homo sapiens) (P18825 whole entry, looked up): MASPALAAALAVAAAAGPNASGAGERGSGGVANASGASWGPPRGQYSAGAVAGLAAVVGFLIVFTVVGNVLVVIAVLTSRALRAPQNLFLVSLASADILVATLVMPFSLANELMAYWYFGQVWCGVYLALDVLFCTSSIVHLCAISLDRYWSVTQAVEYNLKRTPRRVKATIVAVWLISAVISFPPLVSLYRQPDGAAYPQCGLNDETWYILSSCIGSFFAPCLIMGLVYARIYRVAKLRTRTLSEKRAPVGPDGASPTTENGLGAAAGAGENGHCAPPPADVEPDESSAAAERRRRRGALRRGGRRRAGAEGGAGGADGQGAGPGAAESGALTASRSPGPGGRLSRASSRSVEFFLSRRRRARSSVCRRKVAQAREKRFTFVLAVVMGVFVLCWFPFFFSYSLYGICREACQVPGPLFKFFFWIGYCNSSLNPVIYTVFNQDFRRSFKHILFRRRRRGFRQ
Sequence of Voltage-gated potassium channel subunit beta-2 (Rattus norvegicus) (P62483 whole entry, looked up): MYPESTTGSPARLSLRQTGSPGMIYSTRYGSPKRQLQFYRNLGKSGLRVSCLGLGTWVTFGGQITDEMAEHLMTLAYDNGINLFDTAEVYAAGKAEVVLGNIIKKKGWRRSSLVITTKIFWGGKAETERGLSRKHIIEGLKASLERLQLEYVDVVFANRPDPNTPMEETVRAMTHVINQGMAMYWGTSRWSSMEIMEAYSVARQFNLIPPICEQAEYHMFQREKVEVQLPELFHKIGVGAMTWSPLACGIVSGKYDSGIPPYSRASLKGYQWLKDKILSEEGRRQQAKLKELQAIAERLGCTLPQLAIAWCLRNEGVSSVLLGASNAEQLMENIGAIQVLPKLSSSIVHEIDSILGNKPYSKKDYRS

Structure (SMILES)	cell count [1]	inhibition [1]	inhibition of aggregation [2]	nuclei count [2] [%]	inhibition [3]	nuclei count [3] [%]	fluorescence slope [4]	NADPH fluorescence slope [5]	slope [6]	inhibition [7]	inhibition [8]
O=C(CSc1nccn1Cc1ccccc1)Nc1nccs1	388	-0.7% (inactive)	10.4% (inactive)	83.7	-16.7% (inactive)	118	-0.512 (inactive)	-2.7e-05 (inactive)	0.00698 (inactive)	-30.1% (inactive)	-82.1% (inactive)
CCN1CCN(CCCNC(=O)C2c3ccccc3C(=O)N(C)C2c2ccc(OC)cc2)CC1 (centres undefined)	567	15.4% (inactive)	-1.2% (inactive)	82.8	31.9% (inactive)	93.8	-0.504 (inactive)	-1.6e-06 (inactive)	0.00453 (inactive)	2.59% (inactive)	14% (inactive)
COc1ccc(-c2nc3c(c(=O)n(C)c(=O)n3C)n2CC2CC(c3ccccc3)=NO2)cc1OC (centres undefined)	233	-3.2% (inactive)	5.3% (inactive)	87.9	-3.5% (inactive)	86.7	-0.587 (inactive)	-2.7e-05 (inactive)	0.00673 (inactive)	29.6% (inactive)	30.8% (inactive)
Cc1noc(C)c1C(=O)Nc1ccc(Cl)cc1C(F)(F)F	327	-13.5% (inactive)	1.7% (inactive)	99.5	-6% (inactive)	102	-0.625 (inactive)	-1e-05 (inactive)	0.0031 (inactive)	17.2% (inactive)	18% (inactive)
O=C(CCCNS(=O)(=O)c1ccccc1)NCc1ccco1	242	-6.9% (inactive)	22.9% (inactive)	80.7	27.9% (inactive)	80.8	-0.425 (inactive)	-1.4e-05 (inactive)	0.00453 (inactive)	12.9% (inactive)	10.4% (inactive)
CC(=O)c1cc(F)c(N2CCN(C(=O)Cc3ccccc3)CC2)cc1C	774	-3.9% (inactive)	-30.4% (inactive)	84.3	-25.8% (inactive)	110	-0.493 (inactive)	-6.1e-05 (inactive)	0.00566 (inactive)	3.34% (inactive)	0.856% (inactive)
O=C(O)CCc1ccc(-c2cccs2)o1	314	-7.8% (inactive)	-10.2% (inactive)	103	-23.1% (inactive)	118	-0.366 (inactive)	-0.00014 (inactive)	0.00568 (inactive)	16.2% (inactive)	27% (inactive)
CC(=O)OCCNc1cc(N2CCN(C)CC2)c2noc3c2c1C(=O)c1ccccc1-3	746	1.6% (inactive)	-43.5% (inactive)	114	-15.4% (inactive)	111	-0.58 (inactive)	-2.8e-05 (inactive)	0.00388 (inactive)	27.6% (inactive)	21.4% (inactive)
COC(=O)c1cn(C(=O)c2ccc(Br)o2)c2ccccc12	309	-12.5% (inactive)	17.4% (inactive)	97.7	-179% (inactive)	101	-0.33 (inactive)	-2.6e-05 (inactive)	0.00583 (inactive)	0.625% (inactive)	18% (inactive)
Cn1c(SCC(=O)Nc2ccc3c(c2)OCO3)nnc1-c1cnccn1	656	6.5% (inactive)	3.7% (inactive)	94.2	46.9% (inactive)	91.7	-0.366 (inactive)	-5.5e-05 (inactive)	0.00395 (inactive)	12.5% (inactive)	24.2% (inactive)
C/C=C/Cn1c(Br)nc2c1c(=O)[nH]c(=O)n2C	650	10.6% (inactive)	-10.8% (inactive)	73	20.1% (inactive)	103	-0.625 (inactive)	-4.7e-05 (inactive)	0.00443 (inactive)	15.1% (inactive)	10.7% (inactive)
O=C(C1CCC(N2C(=O)C3CC=CCC3C2=O)CC1)N1CCCCC1 (centres undefined)	257	22.4% (active)	7.8% (inactive)	80.1	23.7% (inactive)	97.6	-0.356 (inactive)	-5.2e-05 (inactive)	0.00567 (inactive)	5.96% (inactive)	27.2% (inactive)
c1ccc(-c2noc(C3CCCCC3)n2)nc1	665	-44.9% (inactive)	-13.4% (inactive)	97.5	-29.2% (inactive)	110	-0.52 (inactive)	-2.4e-05 (inactive)	0.00485 (inactive)	-1.58% (inactive)	-68.3% (inactive)
CC(C)CN(C(=O)c1ccc(=O)n(C)n1)c1nc2ccccc2s1	369	4.8% (inactive)	-17.5% (inactive)	93.5	-5.9% (inactive)	112	-0.332 (inactive)	-7.5e-05 (inactive)	0.00541 (inactive)	-18.6% (inactive)	-44.4% (inactive)
